# Measured values published in PubChem BioAssay (NCATS).
# Results filed as inconclusive are left out. A call without a number means that no potency is given here. The source made the active and inactive calls. Calls follow the shape of the dose curve; as a rule, active = well fitted cell-killing curve with a large enough effect; inconclusive = small, poorly fitted or top-dose-only effect, or effect the other way; inactive = no such curve, though single readings can be large or run the other way.
# Experiment: Quantitative High-Throughput drug screen in 47 multiple myeloma cell lines against the NCATS MIPE library collection: FR4_PLB cell viability assay (AID 1918924; also: nearly all actives have a fitted effect of over 35% in size)
# Conditions: FR4_PLB myeloma cells viability, CellTiter-Glo ATP, 48 h; series mostly up to 45.8 µM
# Description: PI: Beverly A. Mock Ph.D.
# Laboratory of Cancer Biology and Genetics,
# Center for Cancer Research, National Cancer Institute,
# National Institute of Health, Bethesda, Maryland
# Drug resistance and disease progression are common in multiple myeloma (MM) patients, underscoring the need for new therapeutic combinations. […] We hypothesized that effective combinations would reduce MYC expression and enhance p16 activity. […] These preclinical data identify potentially useful drug combinations for evaluation in drug-resistant MM and reveal potential mechanisms of combined drug sensitivity.
# Described herein is the primary MIPE qHTS used to cherrypick compounds. Validated compounds were then further tested for potential synergistic activiy.
# [1] Peat TJ, Gaikwad SM, Dubois W, Gyabaah-Kessie N, Zhang S, Gorjifard S, Phyo Z, Andres M, Hughitt VK, Simpson RM, Miller MA, Girvin AT, Taylor A, Williams D, D'Antonio N, Zhang Y, Rajagopalan A, Flietner E, Wilson K, Zhang X, Shinn P, Klumpp-Thomas C, McKnight C, Itkin Z, Chen L, Kazandijian D, Zhang J, Michalowski AM, Simmons JK, Keats J, Thomas CJ, Mock BA. Drug combinations identified by high-throughput screening promote cell cycle transition and upregulate Smad pathways in myeloma. Cancer Lett. 2023 Aug 1;568:216284. doi: 10.1016/j.canlet.2023.216284. Epub 2023 Jun 24. PMID: 37356470; PMCID: PMC10408729.
# SEQUENCE No. (e.g., 1, 2, 3, etc.); […] (e.g., Cells, Incubation, Reagent, etc.); VALUE and DESCRIPTION.
# 1; Cells; 5 uL; white, solid bottom 1536-well Greiner assay plate.
# 2; Compounds; 23 nL; Kalypsis pin tool (Wako USA) equipped with a 1536-well pin head to transfer to the assay plates.
# 3; Incubation; 48 hours; 37C incubation.
# 4; Reagent;5uL; CellTiter Glo (Promega).
# 5; Detector; 425V; Luminescence; Viewlux PerkinElmer.
# NOTES (numbers refer to Sequence numbers above)
# 1. The cell-based screening methods employed in this study were like those previously published. Briefly, the corresponding myeloma cell lines were screened in 1,536-well plates with 500 cells, 5-uL per well for inhibition of cell viability (assessed by measuring ATP levels with CellTiterGlo).
# 2. NCATS MIPE 4.0 library of approved and investigational drugs were added using the Kalypsis pin tool. Wells treated with DMSO only for 100% viability and media only wells for 0% viability were used as controls.
# 3. The assay plates were covered and incubated for 48 hours in a 37C, 5% CO2 incubator with controlled humidity.
# 4. After 48 hours, CellTilter-GloTM luminescent substrate mix (Promega) reagent was added to the assay plate and plates we incubated for 5 min at room temperature.
# 5. Signal was measured as median relative luminescence units on a ViewLux (PerkinElmer) multiplate reader.
# [1] Heske CM, Davis MI, Baumgart JT, Wilson K, Gormally MV, Chen L, Zhang X, Ceribelli M, Duveau DY, Guha R, Ferrer M, Arnaldez FI, Ji J, Tran HL, Zhang Y, Mendoza A, Helman LJ, Thomas CJ. Matrix Screen Identifies Synergistic Combination of PARP Inhibitors and Nicotinamide Phosphoribosyltransferase (NAMPT) Inhibitors in Ewing Sarcoma. Clin Cancer Res. 2017 Dec 1;23(23):7301-7311. doi: 10.1158/1078-0432.CCR-17-1121. Epub 2017 Sep 12. PMID: 28899971; PMCID: PMC6636827.
# Potency is read from the fitted curve at half-maximal effect.
row,SMILES,Potency
1,CCNC(=O)[C@H]1O[C@@H](n2cnc3c(N)nc(NCCc4ccc(CCC(=O)O)cc4)nc32)[C@H](O)[C@H]1O,inactive
2,COc1cc2c(cc1OC)CC(=O)N(CCCN(C)C[C@H]1Cc3cc(OC)c(OC)cc31)CC2,inactive
3,CC(O)=C(C#N)C(=O)Nc1ccc(C(F)(F)F)cc1,16.6 µM (active)
4,O=C1CN2Cc3c(ccc(Cl)c3Cl)N=C2N1,inactive
5,CC(C)[C@H](O)C(=O)N[C@@H](C)C(=O)N[C@@H]1C(=O)N(C)CCc2ccccc21,inactive
6,COc1nccc(-c2c(-c3ccc(F)cc3)ncn2C2CCC(O)CC2)n1 (stereo not given),inactive
7,CN[C@@H]1[C@@H](O)[C@@H](O[C@@H]2[C@@H](O)[C@H](O[C@H]3O[C@H](CN)[C@@H](O)[C@H](O)[C@@H]3O)[C@@H](N)C[C@@H]2NC(=O)[C@@H](O)CN)OC[C@]1(C)O,inactive
8,C=C1c2cccc(O)c2C(O)=C2C(=O)[C@@]3(O)C(O)=C(C(N)=O)C(=O)[C@@H](N(C)C)[C@@H]3[C@@H](O)[C@H]12,16.6 µM (active)
9,COc1cc([C@H]2Oc3cc([C@H]4Oc5cc(O)cc(O)c5C(=O)[C@H]4O)ccc3O[C@H]2CO)ccc1O,18.7 µM (active)
10,COc1cc2c(cc1Cc1cccc(Cl)c1F)c(=O)c(C(=O)O)cn2[C@H](CO)C(C)C,20.9 µM (active)
11,CC(C)c1onc(-c2c(Cl)cccc2Cl)c1COc1ccc(C=Cc2cccc(C(=O)O)c2)c(Cl)c1,inactive
12,N=C1SC(=Cc2ccc(-c3ccc4c(c3)C(=O)NC4=O)o2)C(=O)N1c1ccc(Br)cc1,3.32 µM (active)
13,O=C(O)Cc1cccc(OCCCN(Cc2cccc(C(F)(F)F)c2Cl)CC(c2ccccc2)c2ccccc2)c1,inactive
14,O=C1NC(=O)C(c2cnc3ccccn23)=C1c1cn2c3c(cccc13)CN(C(=O)N1CCOCC1)CC2,0.0053 µM (active)
15,C[C@@H]1[C@H](C)CC[C@]2(C(=O)O)CC[C@]3(C)C(=CC[C@@H]4[C@@]5(C)CC[C@H](O)C(C)(C)[C@H]5CC[C@]43C)[C@@H]12,42.9 µM (active)
16,CN(C)CCCNC(=O)c1ccc(-c2cc(O)c3ncccc3c2)cc1,20.9 µM (active)
17,Cc1csc(-c2nnc(Nc3ccc(Oc4ncccc4-c4ccnc(N)n4)cc3)c3ccccc23)c1,16.6 µM (active)
18,CS(=O)(=O)c1ccc(C2=C(c3ccccc3)C(=O)OC2)cc1,inactive
19,O=C(c1ccc(F)c(F)c1Nc1ccc(I)cc1F)N1CC(O)([C@H]2CCCCN2)C1,20.9 µM (active)
20,CCC(=C(c1ccc(O)cc1)c1ccc(OCCNC)cc1)c1ccccc1,26.4 µM (active)

row,SMILES,Potency
1,N#CC(c1ccc(Cl)cc1)c1c(Cl)cc(-n2ncc(=O)[nH]c2=O)cc1Cl (stereo not given),inactive
2,Cc1ccc(NC(=O)c2ccc(CN3CCN(C)CC3)cc2)cc1Nc1nc(-c2cccnc2)cs1,20.9 µM (active)
3,CCC(C)SSc1ncc[nH]1 (stereo not given),16.6 µM (active)
4,Cn1c(=O)c(Oc2ccc(F)cc2F)cc2cnc(NC3CCOCC3)nc21,inactive
5,CCOC(=O)[C@@H](N)CCC(=O)N[C@@H](CSCc1ccccc1)C(=O)N[C@@H](C(=O)OCC)c1ccccc1,inactive
6,CNC(=O)c1c(-c2ccc(F)cc2)oc2cc(N(CCO)S(C)(=O)=O)c(C3CC3)cc12,23.5 µM (active)
7,C[C@]12CC[C@@H]3c4ccc(O)cc4CC[C@H]3[C@H]1[C@@H](O)[C@@H](O)[C@H]2O,inactive
8,O=c1cc(-c2ccc(O)c(O)c2)oc2cc(O)cc(O)c12,inactive
9,Cc1ccccc1C(=O)c1ccc(Nc2ccc(Br)cc2N)cc1Cl,6.62 µM (active)
10,COc1cc2ncn(-c3cc(OCc4ccccc4S(C)(=O)=O)c(C#N)s3)c2cc1OC,inactive
11,CCCCC[C@H](O)C=C[C@H]1[C@H](O)CC(=O)[C@H]1CCCCCCC(=O)O,inactive
12,O=C(CO)N1CCC(c2[nH]nc(-c3ccc(Cl)cc3)c2-c2ccncn2)CC1,inactive
13,C[C@@H]1CCO[C@H]2Cn3cc(C(=O)NCc4ccc(F)cc4F)c(=O)c(O)c3C(=O)N12,37.2 µM (active)
14,Cc1cnc(-c2cc(N3CCN(C(=O)CCS(C)(=O)=O)CC3)ncc2Cl)c(C)c1,inactive
15,NS(=O)(=O)c1cc(Cl)c(Cl)c(S(N)(=O)=O)c1,inactive
16,C[C@@H](NC(=O)c1ncnc(N)c1Cl)c1ncc(C(=O)Nc2cc(C(F)(F)F)c(Cl)cn2)s1,14.8 µM (active)
17,C[C@]12C=CC(=O)C=C1CC[C@@H]1[C@@H]2[C@@H](O)C[C@@]2(C)[C@@H]1CC[C@]2(O)C(=O)CO,inactive
18,CC(=O)O[C@]1(C(C)=O)CC[C@H]2[C@@H]3C=C(Cl)C4=CC(=O)[C@@H]5C[C@H]5[C@]4(C)[C@@H]3CC[C@@]21C,inactive
19,O=C(O)C1=CO[C@@H](O[C@@H]2O[C@H](CO)[C@H](O)[C@H](O)[C@H]2O)[C@@H]2C(CO)=CC[C@H]12,inactive
20,CN(C)S(=O)(=O)c1ccc2c(c1)C(=Cc1cc3c([nH]1)CCCC3)C(=O)N2,2.35 µM (active)
